According to PubChem BioAssay AID1159580 (chemical genetic matrix, 2015):
Screen size: about 5,500 compounds; about 2,000 (36%) were called active. Another 18% or so got no clear call; they are omitted. Rule as the data show it: active = normalized growth mostly below about 0.91 (no sharp cut-off); inconclusive = no clear call, values can overlap the other calls; inactive = mostly above about 0.92. The list shows a part of the results.

Assay: chemical genetic growth profiling, strain panel (AID 1159580);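 also: tested at 20 µM; growth read once vehicle control cultures reached saturation at 30 °C; 1 = growth at the plate median or of vehicle wells; lower values mean less growth of the strain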
Conditions: growth OD
[1] = S. cerevisiae deletion strains, locus YAL013W, strain DEP1, hits give low values
[2] = S. cerevisiae deletion strains, locus YBR229C, strain ROT2, hits give low values
[3] = S. cerevisiae deletion strains, locus YDL101C, strain DUN1, hits give low values
[4] = S. cerevisiae deletion strains, locus YDR150W, strain NUM1, hits give low values
[5] = S. cerevisiae deletion strains, locus YEL061C, strain CIN8, hits give low values
[6] = S. cerevisiae deletion strains, locus YGR078C, strain PAC10, hits give low values
[7] = S. cerevisiae deletion strains, locus YGR229C, strain SMI1, hits give low values
[8] = S. cerevisiae deletion strains, locus YHR030C, strain SLT2, hits give low values
[9] = S. cerevisiae deletion strains, locus YJR043C, strain POL32, hits give low values
[10] = S. cerevisiae deletion strains, locus YJR075W, strain HOC1, hits give low values
[11] = S. cerevisiae deletion strains, locus YKL190W, strain CNB1, hits give low values
[12] = S. cerevisiae deletion strains, locus YLR039C, strain RIC1, hits give low values
[13] = S. cerevisiae deletion strains, locus YLR262C, strain YPT6, hits give low values
[14] = S. cerevisiae deletion strains, locus YMR263W, strain SAP30, hits give low values
[15] = S. cerevisiae deletion strains, locus YNL153C, strain GIM3, hits give low values
[16] = S. cerevisiae deletion strains, locus YNL322C, strain KRE1, hits give low values
[17] = S. cerevisiae deletion strains, locus YOL006C, strain TOP1, hits give low values
[18] = S. cerevisiae deletion strains, locus YPL055C, strain LGE1, hits give low values
[19] = S. cerevisiae deletion strains, locus YPL241C, strain CIN2, hits give low values
[20] = S. cerevisiae deletion strains, locus YBR021W, strain FUR4, hits give low values
[21] = S. cerevisiae deletion strains, locus YCL029C, strain bik1, hits give low values
[22] = S. cerevisiae deletion strains, locus YDL035C, strain GPR1, hits give low values
[23] = S. cerevisiae deletion strains, locus YDL074C, strain BRE1, hits give low values
[24] = S. cerevisiae deletion strains, locus YDL134C, strain PPH21, hits give low values
[25] = S. cerevisiae deletion strains, locus YDL185W, strain tfp1, hits give low values
[26] = S. cerevisiae deletion strains, locus YDL192W, strain arf1, hits give low values
[27] = S. cerevisiae deletion strains, locus YDR101C, strain arx1, hits give low values
[28] = S. cerevisiae deletion strains, locus YDR162C, strain NBP2, hits give low values
[29] = S. cerevisiae deletion strains, locus YDR318W, strain mcm21, hits give low values
[30] = S. cerevisiae deletion strains, locus YDR388W, hits give low values
[31] = S. cerevisiae deletion strains, locus YDR502C, strain sam2, hits give low values
[32] = S. cerevisiae deletion strains, locus YER110C, hits give low values
[33] = S. cerevisiae deletion strains, locus YER155C, strain BEM2, hits give low values
[34] = S. cerevisiae deletion strains, locus YER167W, strain BCK2, hits give low values
[35] = S. cerevisiae deletion strains, locus YGL078C, strain dbp3, hits give low values
[36] = S. cerevisiae deletion strains, locus YGL086W, strain mad1, hits give low values
[37] = S. cerevisiae deletion strains, locus YGL248W, strain PDE1, hits give low values
[38] = S. cerevisiae deletion strains, locus YGR135W, strain pre9, hits give low values
[39] = S. cerevisiae deletion strains, locus YGR252W, strain gcn5, hits give low values
[40] = S. cerevisiae deletion strains, locus YHR079C, strain IRE1 (second series), hits give low values
[41] = S. cerevisiae deletion strains, locus YHR094C, strain hxt1, hits give low values
[42] = S. cerevisiae deletion strains, locus YHR129C, strain ARP1, hits give low values
[43] = S. cerevisiae deletion strains, locus YHR200W, strain rpn10, hits give low values
[44] = S. cerevisiae deletion strains, locus YIL066C, strain RNR3, hits give low values
[45] = S. cerevisiae deletion strains, locus YIL073C, strain SPO22, hits give low values
[46] = S. cerevisiae deletion strains, locus YIL125W, strain kgd1, hits give low values
[47] = S. cerevisiae deletion strains, locus YIR030C, strain dcg1, hits give low values
[48] = S. cerevisiae deletion strains, locus YJL095W, strain BCK1, hits give low values
[49] = S. cerevisiae deletion strains, locus YJL134W, strain LCB3, hits give low values
[50] = S. cerevisiae deletion strains, locus YJL168C, strain set2, hits give low values
[51] = S. cerevisiae deletion strains, locus YJL187C, strain SWE1 (second series), hits give low values
[52] = S. cerevisiae deletion strains, locus YKL009W, strain mrt4, hits give low values
[53] = S. cerevisiae deletion strains, locus YKL068W, hits give low values
[54] = S. cerevisiae deletion strains, locus YKL085W, strain MDH1 (second series), hits give low values
[55] = S. cerevisiae deletion strains, locus YKL085W, strain MDH1, hits give low values
[56] = S. cerevisiae deletion strains, locus YKR001C, strain vps1, hits give low values
[57] = S. cerevisiae deletion strains, locus YLR058C, strain SHM2, hits give low values
[58] = S. cerevisiae deletion strains, locus YLR102C, strain apc9, hits give low values
[59] = S. cerevisiae deletion strains, locus YLR268W, strain sec22, hits give low values
[60] = S. cerevisiae deletion strains, locus YLR330W, strain CHS5, hits give low values
[61] = S. cerevisiae deletion strains, locus YLR342W, strain FKS1 (second series), hits give low values
[62] = S. cerevisiae deletion strains, locus YLR371W, strain rom2, hits give low values
[63] = S. cerevisiae deletion strains, locus YLR418C, strain cdc73, hits give low values
[64] = S. cerevisiae deletion strains, locus YML016C, strain PPZ1, hits give low values
[65] = S. cerevisiae deletion strains, locus YML032C, strain rad52, hits give low values
[66] = S. cerevisiae deletion strains, locus YML124C, strain tub3, hits give low values
[67] = S. cerevisiae deletion strains, locus YMR078C, strain ctf18, hits give low values
[68] = S. cerevisiae deletion strains, locus YMR223W, strain ubp8, hits give low values
[69] = S. cerevisiae deletion strains, locus YMR307W, strain GAS1, hits give low values
[70] = S. cerevisiae deletion strains, locus YNL067W, strain RPL9B, hits give low values
[71] = S. cerevisiae deletion strains, locus YNL233W, strain BNI4, hits give low values
[72] = S. cerevisiae deletion strains, locus YNL250W, strain rad50, hits give low values
[73] = S. cerevisiae deletion strains, locus YNL271C, strain bni1, hits give low values
[74] = S. cerevisiae deletion strains, locus YNL298W, strain CLA4, hits give low values
[75] = S. cerevisiae deletion strains, locus YNL307C, strain MCK1, hits give low values
[76] = S. cerevisiae deletion strains, locus YNR052C, strain pop2, hits give low values
[77] = S. cerevisiae deletion strains, locus YOL012C, strain htz1
[78] = S. cerevisiae deletion strains, locus YOL147C, strain pex11, hits give low values
[79] = S. cerevisiae deletion strains, locus YOR061W, strain CKA2, hits give low values
[80] = S. cerevisiae deletion strains, locus YOR069W, strain VPS5, hits give low values
[81] = S. cerevisiae deletion strains, locus YOR136W, strain idh2, hits give low values
[82] = S. cerevisiae deletion strains, locus YOR144C, strain elg1, hits give low values
[83] = S. cerevisiae deletion strains, locus YOR184W, strain ser1, hits give low values
[84] = S. cerevisiae deletion strains, locus YOR316C, strain cot1, hits give low values
[85] = S. cerevisiae deletion strains, locus YPR119W, strain clb2, hits give low values
[86] = S. cerevisiae deletion strains, locus YPR141C, strain kar3, hits give low values
[87] = S. cerevisiae deletion strains, locus YPR163C, strain tif3, hits give low values
[88] = S. cerevisiae deletion strains, locus YPR167C, strain met16, hits give low values
[89] = S. cerevisiae deletion strains, strain wtn01, hits give low values

Measured: normalized growth

O=C(O)c1coc2ccccc2c1=O
inactive: [1] 1 | [2] 0.99 | [3] 0.973 | [4] 0.908 | [5] 1.02 | [6] 0.995 | [7] 0.999 | [8] 0.867 | S. cerevisiae deletion strains, locus YHR087W, strain rtc3, hits give low values 0.96 | S. cerevisiae deletion strains, locus YJL187C, strain SWE1, hits give low values 0.992 | [9] 1 | [10] 0.897 | [11] 1.01 | S. cerevisiae deletion strains, locus YLR058C, strain SHM2 (second series), hits give low values 0.995 | S. cerevisiae deletion strains, locus YLR085C, strain ARP6, hits give low values 0.853 | S. cerevisiae deletion strains, locus YML094W, strain GIM5, hits give low values 0.96 | S. cerevisiae deletion strains, locus YMR219W, strain ESC1, hits give low values 0.964 | [14] 0.978 | [15] 0.982 | S. cerevisiae deletion strains, locus YNL298W, strain CLA4 (second series), hits give low values 1 | [16] 0.994 | S. cerevisiae deletion strains, locus YNR030W, strain Alg12, hits give low values 0.888 | [17] 0.852 | [18] 0.906 | S. cerevisiae deletion strains, locus YPR135W, strain CTF4, hits give low values 0.892
active: S. cerevisiae deletion strains, locus YCL061C, strain MRC1, hits give low values 0.906 | [12] 0.665 | [13] 0.764 | [19] 0.833

Cc1coc2ccccc2c1=O
inactive: [1] 0.999 | [20] 0.998 | [2] 1.01 | [21] 1.02 | [22] 1 | [23] 1 | [3] 1.01 | [24] 1 | [25] 1.01 | [26] 1.03 | [27] 1.01 | [4] 1 | [28] 1.01 | [29] 1.02 | [30] 1.02 | [31] 1.02 | [5] 1 | [32] 1.03 | [33] 1.01 | [34] 1.01 | [35] 1.02 | [36] 1.02 | [37] 1 | [6] 1.01 | [38] 1.01 | [7] 0.991 | [39] 1.03 | [8] 0.997 | [40] 1.02 | [41] 1.02 | [42] 1 | [43] 1.03 | [44] 1.01 | [45] 1.09 | [46] 1.03 | [47] 1.03 | [48] 0.988 | [49] 0.999 | [50] 1.03 | [51] 1 | [9] 0.992 | [10] 1 | [52] 1.02 | [53] 1.01 | [54] 1.01 | [55] 1.01 | [11] 1 | [56] 1.02 | [12] 1.01 | [57] 1 | [58] 1.04 | [13] 1.01 | [59] 1.01 | [60] 1.01 | [61] 1.01 | [62] 1.03 | [63] 1.01 | [64] 1 | [65] 1.05 | [66] 1.02 | [67] 1.03 | [68] 1.02 | [14] 0.998 | [69] 1 | [70] 0.992 | S. cerevisiae deletion strains, locus YNL128W, strain TEP1, hits give low values 1.01 | [15] 0.985 | [71] 0.995 | [72] 1.03 | [73] 1.03 | [74] 1.02 | [75] 1.03 | [16] 1 | [76] 1.04 | [17] 0.974 | [77] 0.801 | [78] 1.02 | [79] 1 | [80] 0.998 | [81] 1.02 | [82] 1.01 | [83] 1.04 | [84] 1.02 | [18] 1.01 | [19] 1 | [85] 1.03 | [86] 1.03 | [87] 1.03 | [88] 1.03 | [89] 1.03 | S. cerevisiae strains, strain wild type, hits give low values 1

O=c1c2ccccc2oc2ccc(O)cc12
inactive: [20] 1.13 | [2] 0.952 | [27] 0.922 | [30] 0.937 | [32] 0.919 | [33] 0.978 | [34] 0.949 | [35] 0.962 | [39] 0.847 | [40] 0.961 | [41] 0.977 | [43] 0.956 | [45] 0.815 | [46] 0.962 | [47] 0.933 | [49] 0.941 | [50] 0.948 | [9] 0.981 | [52] 0.939 | [53] 1.01 | [54] 0.976 | [55] 0.976 | [58] 0.984 | [61] 0.918 | [66] 0.945 | [67] 0.938 | [69] 0.881 | [70] 0.871 | [72] 0.917 | [74] 0.941 | [16] 0.948 | [77] 1.06 | [79] 0.924 | [81] 0.957 | [82] 0.943 | [84] 0.967 | [18] 0.827 | [19] 0.941 | [85] 0.949 | [86] 0.965 | [88] 0.934 | [89] 0.931
active: [21] 0.865 | [22] 0.814 | [23] 0.737 | [3] 0.791 | [24] 0.759 | [25] 0.901 | [26] 0.864 | [28] 0.368 | [29] 0.896 | [31] 0.895 | [5] 0.863 | [36] 0.854 | [37] 0.811 | [6] 0.736 | [38] 0.856 | [8] 0.738 | [42] 0.889 | [44] 0.767 | [48] 0.516 | [51] 0.828 | [56] 0.509 | [12] 0.49 | [57] 0.886 | [13] 0.461 | [59] 0.859 | [60] 0.834 | [62] 0.894 | [63] 0.786 | [64] 0.915 | [65] 0.757 | [68] 0.895 | [14] 0.833 | [71] 0.782 | [73] 0.915 | [75] 0.63 | [76] 0.871 | [78] 0.926 | [80] 0.919 | [83] 0.746 | [87] 0.772
